Results taken from PMC5540273 (PLoS ONE, 2017).

Experiments:
Conditions in all cases: concentration: 1 μM, replicates: in singlicate; n = 1
PIKFYVE = tested on: PIKFYVE
PIM1 = tested on: PIM1
PIM2 = tested on: PIM2
PIM3 = tested on: PIM3
PIP5K1A = tested on: PIP5K1A
PIP5K1C = tested on: PIP5K1C
PIP5K2B = tested on: PIP5K2B
PIP5K2C = tested on: T1, PIP5K2C
T1 construct: gene PIP4K2C

PKAC-alpha = tested on: T2, PKAC-alpha
T2 construct: gene PRKACA

PKAC-beta = tested on: T3, PKAC-beta
T3 construct: gene PRKACB
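Also: KINOMEscan kinase panel screen.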

SMILES	%Inh (PIKFYVE)	%Inh (PIM1)	%Inh (PIM2)	%Inh (PIM3)	%Inh (PIP5K1A)	%Inh (PIP5K1C)	%Inh (PIP5K2B)	%Inh (PIP5K2C)	%Inh (PKAC-alpha)	%Inh (PKAC-beta)
O=c1cc(N2CCOCC2)nc2n(Cc3cccc(C(F)(F)F)c3)ccn12 [GSK2297543]	0%	11%	0%	0%	0%	28%	9%	1%	0%	8%
Cc1c2ccc(N(C)c3ccnc(Nc4cccc(S(N)(=O)=O)c4)n3)cc2nn1Cc1ccccc1.Cl.Cl [GW787226]	0%	0%	0%	0%	0%	0%	0%	0%	17%	4%
CC(C)Oc1ccc2c(-c3ccnc(Nc4ccc(N5CCN(C)CC5)cc4)n3)cnn2n1 [GW696155]	92.8%	37%	0%	42%	14%	47%	73%	87%	3%	0%
Cc1cn2c(=O)cc(N3CCOCC3)nc2n1Cc1cccc(Cl)c1Cl [GSK2334006]	50%	10%	0%	0%	0%	30%	0%	10%	3%	29%
CSc1ccc(-c2cc3ncnc(SCC(=O)O)c3s2)cc1	28%	0%	0%	0%	0%	0%	20%	7%	0%	0%
NCC(NC(=O)c1cc(-c2cn[nH]c2)c(-c2ccnc3[nH]ccc23)s1)c1ccccc1.O=C(O)C(F)(F)F.O=C(O)C(F)(F)F (centres unmarked) [GSK1325775]	0%	39%	16%	41%	50%	80%	71%	49%	98.7%	98%
COc1ccc(Nc2nccc(N3CCC(NC(=O)Nc4cc(C)ccc4C)C3)n2)cc1 (centres unmarked) [GSK1379741]	0%	0%	0%	0%	1%	25%	10%	9%	0%	0%
Cc1cccc(-c2nc(-c3ccc(S(C)(=O)=O)cc3)sc2-c2ccncc2)c1	25%	13%	2%	12%	22%	2%	55%	0%	0%	0%
O=c1cc(N2CCOCC2)nc2n(Cc3cccc(F)c3)ccn12 [GSK2297430]	0%	11%	0%	0%	0%	21%	21%	0%	12%	12%
CC(=O)Nc1ccc(COc2ccc(Nc3ccnc4cc(-c5ccccn5)ccc34)cc2)cc1.Cl [GW440148]	2%	17%	0%	0%	0%	44%	0%	23%	0%	0%
C[C@@H](Oc1cc(-n2cnc3ccc(NC(=O)NC(C)(C)C)cc32)sc1C(N)=O)c1ccccc1Cl [GSK346294]	37%	17%	0%	0%	35%	48%	10%	42%	4%	0%
Fc1ccc(-c2ncn(CCCN3CCOCC3)c2-c2cccnc2)cc1 [SB-211743]	0%	12%	2%	0%	5%	0%	5%	0%	0%	25%
COc1ccc(S(=O)(=O)NC2CCN(c3cc(C)nc(Nc4cccc(C#N)c4)n3)CC2)cc1.O=C(O)C(F)(F)F [GSK1653539]	0%	25%	0%	0%	0%	11%	0%	37%	0%	0%
COc1cc2c(cc1OCCN1CCN(C)CC1)ncc1c3ccc(C#N)cc3[nH]c21	64%	34%	90.9%	63%	57%	55%	94.8%	35%	0%	0%
O=C(NCCNc1ccnc(Nc2ccc(F)cc2)n1)c1cc2ccccc2s1 [GSK1379874]	0%	0%	0%	0%	0%	0%	8%	42%	0%	0%
COc1ccc(COc2cc(-n3cnc4ccccc43)sc2C(N)=O)cc1 [GSK1024304]	0%	11%	0%	0%	17%	45%	5%	3%	0%	0%
Cc1ccc(NC(=O)c2ccnc(N3CCN(C)CC3)c2)cc1-c1ccc(C(=O)NCC2CC2)cc1 [GW775604]	0%	0%	0%	4%	0%	0%	0%	0%	0%	0%
